From the supplement of paper PMC9446081
The whole screen tested about 39,000 compounds, of which about 220 (0.56%) showed activity. Many of the other results were omitted from the sample, so actives are more common in it than they were.

system: Escherichia coli K-12 BW25113; experiment: relative growth (OD600 normalised to plate interquartile mean) (fraction); higher = less growth inhibition, active = 0.2 or less; details: 50 µM; LB; incubation time: overnight (16-24 h)
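Also: Wild-type cells incubated without shaking, value is the mean of two biological replicates.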

**Q.** Which relative growth does the source give for `CCn1cc(C(=O)O)c(=O)c2cc(F)c(N3CCNC(C)C3)c(F)c21.Cl` (configuration not stated) here?
**A.** 0.0478 (active)

**Q.** Which relative growth does the source give for `O=C(NCC(F)(F)F)[C@@H]1[C@@H](CO)[C@@H]2Cn3c(cccc3=O)[C@@H]2N1C(=O)C1CCC1` here?
**A.** 1 (inactive)

**Q.** `O=C(CN1CCOCC1)NCC[C@H]1CC[C@@H](NC(=O)Nc2ccccc2)[C@@H](CO)O1` was tested. Which relative growth did it give?
**A.** 1.01 (inactive)

**Q.** Which relative growth does the source give for `Cc1ccc(S(=O)(=O)N(C)C[C@@H]2OCCCC[C@@H](C)Oc3ccc(NC(=O)Nc4c(C)noc4C)cc3C(=O)N([C@H](C)CO)C[C@@H]2C)cc1` here?
**A.** 1 (inactive)

**Q.** Which relative growth does the source give for `O=C(C[C@H]1C=C[C@H](NS(=O)(=O)c2ccccc2F)[C@@H](CO)O1)NCCCN1CCOCC1` here?
**A.** 0.993 (inactive)

**Q.** For `Cl.N=C(N)n1cccn1`, which relative growth is on record?
**A.** 0.042 (active)

**Q.** With `CCn1cc(C(=O)O)c(=O)c2cnc(N3CCNCC3)nc21` as the molecule, how does the relative growth read?
**A.** 0.05 (active)

**Q.** `COC1C(OC(N)=O)C(O)C(Oc2ccc3c([O-])c(NC(=O)c4ccc(O)c(CC=C(C)C)c4)c(=O)oc3c2C)OC1(C)C.[Na+]` (configuration not stated) was tested. Which relative growth did it give?
**A.** 0.701 (inactive)

**Q.** With `COC(=O)CCC(C)C1CCC2C3C(O)CC4CC(O)CCC4(C)C3CC(O)C12C` (configuration not stated) as the molecule, how does the relative growth read?
**A.** 1.03 (inactive)

**Q.** `O=C(O)P(=O)(O)O` was tested. Which relative growth did it give?
**A.** 0.0351 (active)

**Q.** With `COC(=O)c1cn(CC(=O)N2CCN(C)CC2)nn1` as the molecule, how does the relative growth read?
**A.** 0.978 (inactive)

**Q.** Which relative growth does the source give for `CNC1C(OC2C(OC3C(O)C(O)C(NC(=N)N)C(O)C3NC(=N)N)OC(C)C2(O)CO)OC(CO)C(O)C1O.O=S(=O)(O)O` (configuration not stated) here?
**A.** 0.0643 (active)

**Q.** How did the relative growth turn out when `CC1(C)SC2C(NC(=O)C(N)c3ccccc3)C(=O)N2C1C(=O)[O-].[Na+]` (configuration not stated) was run?
**A.** 1.06 (inactive)

**Q.** `c1n[nH]nc1SSc1cn[nH]n1` was tested. Which relative growth did it give?
**A.** 0.536 (inactive)

**Q.** For `CCC(=O)Nc1cnc(OC)nc1OC`, which relative growth is on record?
**A.** 1.01 (inactive)

**Q.** How did the relative growth turn out when `CC(=O)NC[C@H]1CN(c2ccc(N3CCN(C(=O)CO)CC3)c(F)c2)C(=O)O1` was run?
**A.** 0.38 (inactive)

**Q.** Which relative growth does the source give for `CC(=O)O.N=C(N)NN=Cc1c(Cl)cccc1Cl` here?
**A.** 0.885 (inactive)

**Q.** Which relative growth does the source give for `O=C(NCCCN1CCOCC1)[C@H]1N[C@H]2c3ccc(C4=CCCCC4)c(=O)n3C[C@H]2[C@@H]1CO` here?
**A.** 0.98 (inactive)

**Q.** How did the relative growth turn out when `NC[C@H]1O[C@H](O[C@H]2[C@@H](O[C@@H]3O[C@H](CO)[C@@H](O)[C@H]3O)[C@@H](O)[C@H](N)C[C@@H]2N)[C@H](N)[C@@H](O)[C@@H]1O` was run?
**A.** 0.981 (inactive)

**Q.** For `CCOC(=O)CCC(=O)O[C@H]1[C@H](O[C@@H]2[C@@H](C)[C@H](O[C@H]3C[C@@](C)(OC)[C@@H](O)[C@H](C)O3)[C@@H](C)C(=O)O[C@H](CC)[C@@](C)(O)[C@H](O)[C@@H](C)C(=O)[C@H](C)C[C@@]2(C)O)O[C@H](C)C[C@@H]1N(C)C`, which relative growth is on record?
**A.** 0.0544 (active)

**Q.** For `CN(C)C1C(O)=C(C(N)=O)C(=O)C2(O)C(O)=C3C(=O)c4c(O)ccc(Cl)c4C(C)(O)C3CC12.Cl` (configuration not stated), which relative growth is on record?
**A.** 0.0595 (active)

**Q.** For `Nc1nc(=O)c2ncn(COCCO)c2[nH]1`, which relative growth is on record?
**A.** 1 (inactive)

**Q.** `Cc1ccc(C(=O)O)c(=O)n1C` was tested. Which relative growth did it give?
**A.** 1.02 (inactive)

**Q.** For `COc1cc2c(cc1OC)CN(CCc1ccc(NC(=O)c3cc(OC)c(OC)cc3NC(=O)c3cnc4ccccc4c3)cc1)CC2`, which relative growth is on record?
**A.** 0.965 (inactive)

**Q.** How did the relative growth turn out when `CN[C@@H]1[C@H](O)[C@H](NC)[C@H]2O[C@@]3(O)C(=O)C[C@@H](C)O[C@H]3O[C@@H]2[C@H]1O` was run?
**A.** 0.0458 (active)

**Q.** For `CC(=CC(=O)OCCCCCCCCC(=O)O)CC1OCC(CC2OC2C(C)C(C)O)C(O)C1O` (configuration not stated), which relative growth is on record?
**A.** 0.526 (inactive)

**Q.** With `CNC1C(OC2C(OC3C(O)C(O)C(NC(=N)N)C(O)C3NC(=N)N)OC(C)C2(O)C=O)OC(CO)C(O)C1O.O=S(=O)(O)O` (configuration not stated) [STREPTOMYCIN SULFATE [5mM; 10% aq DMSO + 5mM ethanolamine]] as the molecule, how does the relative growth read?
**A.** 1.11 (inactive)

**Q.** For `C[C@H]1CN([C@@H](C)CO)C(=O)Cc2cc(NC(=O)CCCCCC(=O)Nc3ccccc3N)ccc2O[C@H]1CN(C)C(=O)Nc1ccc(C(F)(F)F)cc1`, which relative growth is on record?
**A.** 0.958 (inactive)

**Q.** Which relative growth does the source give for `Cc1cn([C@H]2C[C@H](F)[C@@H](CO)O2)c(=O)[nH]c1=O` here?
**A.** 0.276 (inactive)

**Q.** How did the relative growth turn out when `C[C@H](CO)N1C[C@H](C)[C@H](CN(C)Cc2ccc3c(c2)OCO3)OCCCC[C@H](C)Oc2ccc(NS(=O)(=O)c3ccc(F)cc3)cc2C1=O` was run?
**A.** 0.995 (inactive)

**Q.** For `C[C@@H]1CN([C@@H](C)CO)C(=O)Cc2cc(NC(=O)Cn3cnnn3)ccc2O[C@H]1CN(C)C(=O)Nc1ccc(C(F)(F)F)cc1`, which relative growth is on record?
**A.** 0.993 (inactive)

**Q.** `C[C@@H]1CCCCO[C@H](CN(C)S(=O)(=O)c2ccc(Cl)cc2)[C@H](C)CN([C@@H](C)CO)C(=O)c2cc(NC(=O)c3ccncc3)ccc2O1` was tested. Which relative growth did it give?
**A.** 0.997 (inactive)
